USP2a block: inhibitors of human ubiquitin-specific protease USP2a; O75604; 0.01% of 330,000 active; USP2 core, Ub-CHOP2 coupled fluorogenic reporter, 485/531; Potency, µM (titrated, usually from 38.3 µM), for inactives: at the top dose activity change, negative = inhibition, most hits filed as inhibitors;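 note: plate controls were DMSO wells for no effect and full inhibition by NEM control for full effect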
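Deubiquitinase activity read as fluorescence (485/531 nm) after Ub-CHOP2 cleavage activates the enterokinase reporter on its substrate; USP2 core 10nM, Ub-CHOP2 and substrate 25nM each, 30min compound preincubation then 60min RT; data normalized to NEM, curves fitted.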
p53 reactivator: re-activators of mutant p53; H1299 p53-A138V BP100-luciferase reporter, luminescence, 24 h; Potency, µM (series often up to 92.2 µM), for inactives: at the top dose activity change, positive = activation, usual class: activators; 0.063% of 320,000 active; note: % of control where 0% means no effect; nearly all actives have a fitted effect of over 45% in size
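H1299 (p53-null), stable ts p53-A138V + BP100-Luc; 1000 cells/well, Opti-MEM/10% FBS; cpd 4 pt, 1:5; 24 h, 37 deg C, 5% CO2; detection reagent 10 min RT; luminescence.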
Tb PFK block: inhibitors of T. brucei phosphofructokinase | O15648 | T. brucei PFK, ADP-Glo luminescence | Potency, µM (series often up to 57.5 µM), for inactives: at the highest dose activity, negative = inhibition, hits mostly inhibitors | 0.17% of 330,000 active;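 note: 0% = uninhibited 1x PFK enzyme wells and -100% = no-enzyme wells; nearly all actives have a fitted effect of over 60% in size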
Target sequence (O15648 whole entry, looked up): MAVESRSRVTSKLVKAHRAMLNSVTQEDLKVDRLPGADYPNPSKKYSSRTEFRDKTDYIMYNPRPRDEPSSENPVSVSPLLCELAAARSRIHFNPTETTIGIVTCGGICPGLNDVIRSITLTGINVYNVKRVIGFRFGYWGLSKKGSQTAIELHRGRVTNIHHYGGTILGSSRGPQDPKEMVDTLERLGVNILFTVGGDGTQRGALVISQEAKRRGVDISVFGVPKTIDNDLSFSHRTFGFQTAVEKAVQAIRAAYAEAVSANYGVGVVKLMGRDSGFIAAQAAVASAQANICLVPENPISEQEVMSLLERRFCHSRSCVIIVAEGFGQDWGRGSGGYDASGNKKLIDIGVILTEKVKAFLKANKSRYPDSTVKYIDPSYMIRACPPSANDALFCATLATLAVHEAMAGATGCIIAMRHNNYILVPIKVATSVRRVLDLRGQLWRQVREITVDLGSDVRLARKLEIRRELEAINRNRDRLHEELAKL
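1.25 nM PFK with 0.5 mM F6P and 0.1 mM ATP in 0.1 M TEA pH 8.0, 5 mM MgCl2, incubated 45 min at room temperature; ADP measured by ADP-Glo luminescence; compounds titrated up to 57 uM.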
GLS inh: inhibitors of human glutaminase (GLS); O94925; GLS enzymatic activity, qHTS titration; Potency, µM (titrated, usually from 45.5 µM), for inactives: at the top dose activity change, negative = inhibition, actives largely listed as inhibitors; 0.21% of 410,000 active; AID 624170; note: % is set by controls: 0 for no effect and ±100 for the full control effect
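Compounds were pin-transferred onto hKGA, after which L-glutamine (1 mM solution) and a detection mix of glutamate oxidase, HRP and Amplex Red were added. Initial and 30 min RT fluorescence reads were collected.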
* hit, by the source's call; ? = inconclusive; . = no result shown; ! = not confirmed by another sample. Sampled rows, rich in hits. Any-hit rate of the full collection: about 0.39%. Calls come from the whole dose curve; as a rule, active = well fitted curve in the direction sought with a large enough effect; inconclusive = small, poorly fitted or top-dose-only effect, or another doubt; inactive = no such curve, though single readings can be large; an effect the other way counts as inactive or inconclusive. Potency is the fitted concentration of half-maximal effect.

SMILES	USP2a block	p53 reactivator	Tb PFK block	GLS inh
COc1cc(/C=C/C(=O)OCC(=O)Nc2ccc(C)cc2[N+](=O)[O-])ccc1O	0.0%	-1.1%	-5.3%	5.62µM*
CCOC(=O)C1CCN(C(=O)c2ccc(N(C)S(C)(=O)=O)cc2)CC1	4.9%	-0.1%	-0.3%	1.8%
CN(c1ccc(C(=O)COC(=O)C2CC2)cc1)S(C)(=O)=O	1.4%	35.5µM*	8.4%	2.0%
O=C(O)c1cc(Cl)c2c(c1)OCO2	0.2%	-1.0%	-1.2%	20µM*
CN(C)c1cc(NC(=O)CNC(C)(C)C)c(O)c2c1C[C@@H]1C[C@H]3[C@H](N(C)C)C(=O)C(C(N)=O)=C(O)[C@@]3(O)C(=O)C1=C2O	.	.	.	6.31µM*
COC(=O)c1ccc(NC(=O)CSC2=Nc3ccccc3C3CC=NN23)cc1 (stereo not given)	?	-0.5%	1.2%	14.1µM*
O=C(O)C1Nc2c(C(=O)N3CCOCC3)cccc2C2C=CCC12 (stereo not given)	5.7%	1.1%	-26.9%	2.51µM*
Cc1nc(S/C(=C\c2ccc(-c3ccc(C(=O)O)c(Cl)c3)o2)C(=O)O)n[nH]1	1.9%	-2.5%	10.5%	15.8µM*
Cc1onc(-c2c(Cl)cccc2Cl)c1C(=O)NC1C(=O)N2C1SC(C)(C)C2C(=O)O (stereo not given)	0.0%	0.9%	-4.4%	12.6µM*
NC(=O)c1ccc(N2CCN(c3ccc(O)cc3)CC2)c([N+](=O)[O-])c1	1.8%	-2.5%	-20.9%	12.6µM*
O=C(O)CCC(=O)NNc1nc2ccccc2nc1-c1ccccc1	-1.5%	-1.2%	-3.2%	11.2µM*
Cc1ccc2c(c1C)NC(C(=O)O)C1CC=CC21 (stereo not given)	-2.7%	0.5%	?	?
O=C(C(=Cc1ccccc1)c1ccccc1)c1ccccc1	.	.	.	5.5%
COc1cccc(CN2C(=O)N(c3ccc(C)cc3)C(=O)C2CC(=O)Nc2cc(OC)cc(OC)c2)c1 (stereo not given)	.	.	.	4.6%
O=C(CCS(=O)(=O)c1ccc(Br)cc1)NCc1ccc(F)cc1	1.3%	4.5%	23.9µM*	?
CCc1ccc(N=c2c([N+](=O)[O-])nn(-c3ccccc3)n2O)cc1	-1.7%	39.8µM*	?	9.6%
O=C(Cc1sc(Nc2ccccc2)nc1-c1ccccc1)NCc1ccccc1	-6.3%	39.8µM*	5.2%	9.1%
Cc1nc2scc(-c3ccccc3)c2c(=O)n1N=C1C=CC(=O)C=C1	2.5%	-1.7%	4.7%	3.16µM*
CN(C)S(=O)(=O)c1cccc(NC(=S)N/N=C/c2ccc(O)c(O)c2O)c1	3.8%	-7.2%	?	7.94µM*
Cc1ccc(S(=O)(=O)Nc2c(O)ccc3ccccc23)cc1	.	.	.	38.2%
Cc1nc2scc(-c3ccccc3)c2c(=O)n1N	-2.7%	0.9%	2.7%	-0.6%
Oc1ccc(Nc2nc(-c3cccnc3)cs2)cc1	-0.6%	?	0.0%	5.01µM*
O=c1c2oc3ccccc3c2n(Cc2ccccc2F)c(=O)n1Cc1ccccc1	.	.	.	1.0%
OC[C@H]1O[C@H](OC/C=C/c2ccccc2)[C@H](O)[C@@H](O)[C@@H]1O	.	.	.	0.3%
O=c1c2cccc(Cl)c2nc2n1Cc1ccccc1-2	-1.3%	9.6%	?	12.6µM*
SMILES	USP2a block	p53 reactivator	Tb PFK block	GLS inh
COC(=O)c1cc(O)cc(OC)c1C(=O)c1c(O)cc(C)cc1O	3.6%	-7.0%	0.8%	10.0%
O=c1cc(-c2ccccc2)n2c(SCc3ccccc3Cl)nnc2[nH]1	.	.	.	2.1%
CC(C)C1=CC2=CCC3C(C)(C(=O)O)CCCC3(C)C2CC1 (stereo not given) (tested in a mixture with another compound)	-1.4%	.	?	.
O=C(NC(=S)Nc1ccccc1Br)C1CCCCC1	-2.6%	?	3.7%	0.9%
Cc1onc(-c2c(Cl)cccc2Cl)c1C(=O)N[C@@H]1C(=O)N2[C@@H]1SC(C)(C)[C@@H]2C(=O)O	0.5%	-2.4%	-8.2%	10µM*!
CN(CCO)c1nc2c(c(=O)n(Cc3ccc(Cl)cc3)c(=O)n2C)n1C	-0.1%	-4.9%	-9.0%	8.91µM*
COc1cc(/C=N\NC(=O)CNC(=O)C(c2ccccc2)c2ccccc2)ccc1O	1.4%	-6.4%	4.5%	11.2µM*
Cc1onc(-c2ccccc2)c1C(=O)N[C@@H]1C(=O)N2C1SC(C)(C)[C@@H]2C(=O)O (stereo not given in full)	.	.	.	2.7%
Cc1ccc(CNC(=O)CCS(=O)(=O)c2ccc(Br)cc2)cc1	2.3%	-1.3%	?	11.2µM*
CCCCCCCCCCCCCC[N+](C)(C)Cc1ccccc1	.	.	.	-12.5%
COCCNC(=O)COCc1cc(-c2ccc3c(c2)OCO3)on1	0.7%	6.2%	3.3%	-7.3%
O=[N+]([O-])c1cc(Cl)ccc1N1CCCCC1	0.3%	2.4%	-15.9%	-10.8%
O=C(Cn1c(=O)n(Cc2ccc(F)cc2)c(=O)c2sc3ccccc3c21)Nc1ccc(F)cc1F	.	.	.	-2.5%
Cc1ccc(-c2c(CN3CCN(c4cccc(C)c4)C(C)C3)csc2C)cc1 (stereo not given)	.	.	.	-2.2%
CC(O)CNc1nc2c(c(=O)n(Cc3ccc(Cl)cc3)c(=O)n2C)n1C (stereo not given)	-0.4%	.	2.2%	11.2µM*
Cc1ccc(NC(=O)Cn2cc(S(=O)(=O)N3CCN(c4ccccc4F)CC3)c3ccccc3c2=O)cc1F	.	.	.	-11.2%
O=C(O)C[C@@H]1C(=O)O[C@@H]2C(COC(=O)c3cc(O)c(O)c(O)c3)O[C@@H](OC(=O)c3cc(O)c(O)c(O)c3)[C@@H](OC(=O)c3cc(O)c(O)c4c3[C@H]1[C@H](O)C(=O)O4)[C@H]2OC(=O)c1cc(O)c(O)c(O)c1 (stereo not given in full)	0.891µM*	1.6%	1.51µM*	.
CCOc1ccccc1N1C(=O)CC(Sc2ncccc2C(=O)O)C1=O (stereo not given)	-0.4%	10.0%	-2.4%	17.8µM*
COc1ccc(CCNc2nc3cc(OC)c(OC)cc3c3nc(-c4ccccc4)nn23)cc1OC	.	.	.	-18.4%
COc1ccc(/C=N\NC(=O)CNC(=O)C(c2ccccc2)c2ccccc2)cc1[N+](=O)[O-]	-9.1%	-0.1%	3.5%	0.0%
COc1ccc(-c2cc(NCc3ccc(C)cc3)n3cnnc3n2)cc1	.	.	.	4.7%
O=C(CSc1nc(=O)n(Cc2ccncc2)c2c1CCC2)Nc1ccc(F)cc1F	.	.	.	1.9%
S=c1[nH]nc(-c2ccccc2)n1/N=C/c1ccc(Cl)cc1	-1.5%	-4.8%	-0.2%	15.8µM*
O=C(NC(=S)Nc1ccccc1Br)C1CCCC1	2.9%	28.2µM*	7.2%	-9.7%
O=C(CN1CCN(c2ccc(O)cc2)CC1)N1CCc2ccccc21	2.1%	-7.3%	-26.6%	8.91µM*
Cc1ccc(/C=C2/Sc3ccc(C(=O)NCc4ccccn4)cc3NC2=O)cc1	-0.9%	-0.6%	-5.2%	17.8µM*
CC(=O)c1ccc(N2CCN(c3ccc(C(N)=O)cc3[N+](=O)[O-])CC2)cc1	0.1%	14.5%	-1.6%	4.7%
Cc1ccc(S(=O)(=O)Nc2c(Cl)c(Cl)c(O)c3ccccc23)cc1	0.3%	-90.7%	15.1µM*	.
COc1ccc(N=C(N)SCc2ccccn2)cc1	2.5%	35.5µM*	-1.4%	-18.3%
